A selection: hits, their analogues and other compounds. The true share with any hit is near 0.69%.
FUS yeast rescue = suppressors of FUS proteinopathy in yeast; S. cerevisiae FUS-expressing, growth rescue, OD600, 24 h; Potency, µM (highest dose often 76.6 µM), most hits filed as activators; actives 0.24% (n = 390,000); AID 1347120; further: nearly all actives have a fitted effect of over 55% in size
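Galactose (2%) drives FUS expression in yeast precultured in raffinose; seeding density OD 0.005. Test compounds incubated 24hr at 30C and 99% humidity before absorbance at 600 nm was measured.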
PINK1 expr mod = changes PINK1 expression; actives 0.2% (n = 410,000); Potency, µM (highest dose often 76.6 µM), most hits filed as activators; PINK1 immunofluorescence, high-content cytometry, 24 h; AID 624263; active means well fitted activation curve with a large enough effect; inconclusive means small, poorly fitted or top-dose-only effect; cell line not stated here; further: nearly all actives have a fitted effect of over 65% in size
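PINK1 protein, normally rapidly degraded, was detected by immunofluorescence after 24 hour compound treatment of a stable cell line. Titration data (5 concentrations) came from laser-scanning cytometry, with CCCP-treated wells as controls.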
Abeta rescue = compounds reversing amyloid beta toxicity in yeast; Potency, µM (top dose mostly 46.1 µM), usual class: activators; yeast expressing A-beta42, growth rescue, OD600, 48 h; response scale: 0% DMSO, 100% iron-clioquinol control; AID 1347071; actives 0.063% (n = 410,000); further: nearly all actives have a fitted effect of over 55% in size
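Growth rescue measured by 600 nm absorbance after 48 h yeast culture at 30 C with compound. Values normalized between DMSO and an equimolar ferric chloride plus clioquinol control.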
Vif-APOBEC3G blk = inhibitors of Vif-APOBEC3G interaction; Q9HC16; HeLa A3G-eYFP + Vif (tagged APOBEC3G with the HIV-1 protein that degrades it), YFP fluorescence, overnight; Potency, µM (titrated, usually from 46.1 µM), hits mostly inhibitors; actives 0.076% (n = 410,000); AID 602310; further: nearly all actives have a fitted effect of over 60% in size
Target sequence (Q9HC16 whole entry, looked up): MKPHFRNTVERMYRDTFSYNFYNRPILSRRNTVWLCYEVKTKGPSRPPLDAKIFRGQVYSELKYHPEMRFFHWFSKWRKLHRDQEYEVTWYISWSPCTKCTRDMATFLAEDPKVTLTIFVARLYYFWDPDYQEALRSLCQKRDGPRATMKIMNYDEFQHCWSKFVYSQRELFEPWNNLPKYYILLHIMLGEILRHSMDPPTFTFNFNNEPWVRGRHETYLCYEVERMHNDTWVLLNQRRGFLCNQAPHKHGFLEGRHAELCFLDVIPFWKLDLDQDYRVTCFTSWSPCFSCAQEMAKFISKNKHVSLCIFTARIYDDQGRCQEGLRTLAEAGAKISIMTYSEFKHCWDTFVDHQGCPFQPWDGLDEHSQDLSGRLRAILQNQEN
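HeLa cells stably expressing Vif and C-terminally eYFP-tagged A3G, seeded overnight at 37 deg C, then exposed to compound by pintool overnight at 37 deg C. Rise in yellow fluorescence (Ex 488/Em 500-530, Acumen) marks blocked Vif-driven A3G degradation.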
Glioma ERSR ind = inducers of ER stress response in human glioma cells; U87-MG GRP78 promoter luciferase reporter, 16 h; Potency, µM, most hits filed as activators; actives 0.02% (n = 420,000); AID 602332; further: series mostly up to about 76 µM; nearly all actives have a fitted effect of over 35% in size
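Stably transfected U87-MG human glioma cells carrying a GRP78-based luminescent sensor were seeded at 1000 cells/well, pin-dosed with compounds and incubated 16 h. Luciferase reagent was then added, and end-point luminescence was read after 10 min at room temperature.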
Vif-A3F inh = inhibitors of Vif-A3F interaction; HeLa A3F-eYFP + Vif (tagged APOBEC3F with the HIV-1 protein that degrades it), YFP fluorescence increase; AID 602313; Potency, µM (top dose mostly 46.1 µM); actives 0.2% (n = 390,000); further: nearly all actives have a fitted effect of over 65% in size
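HeLa cells stably expressing A3F-eYFP plus Vif, plated and incubated overnight at 37 deg C, then exposed to compounds overnight at 37 deg C. Blocked degradation read as raised yellow fluorescence (Ex 488/Em 500-530).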
Numbers stand for hits; . = inactive; ? = inconclusive; / = not tested or not shown; ! = not confirmed by another sample; [ ] = another dose, or the depositor's remark. Unless noted, the call rests on the fitted dose curve; in most records, active means well fitted curve in the direction sought with a large enough effect; inconclusive means small, poorly fitted or top-dose-only effect, or another doubt; inactive means no such curve, though single readings can be large; an effect the other way counts as inactive or inconclusive.

SMILES	FUS yeast rescue	PINK1 expr mod	Abeta rescue	Vif-APOBEC3G blk	Glioma ERSR ind	Vif-A3F inh
Cc1cc(SCC#N)nc2ccccc12	.	.	.	.	.	.
O=C(COC(=O)c1cccnc1Cl)Nc1ccccc1OC(F)F	.	.	.	.	.	10µM
C[N+]1(C)CCN(C[C@@](O)(c2ccccc2)C2CCCCC2)CC1	/	/	/	/	.	/
O=C1c2ccccc2[C@@H]2CC(O)C(O)CCN12 (stereo not given in full)	.	.	.	.	.	.
COc1cc(Cl)c(C)cc1NC(=O)c1cnn(-c2ccc(F)cc2F)c1C1CCN(C(=O)OC(C)(C)C)CC1	.	.	.	.	.	.
COc1ccc(CN2CCC3(CC2)c2ccccc2[C@@H](NC(=O)c2ccccc2OC)[C@@H]3O)cc1O	/	.	/	/	.	/
O=C(Nc1cc(Cl)cc(Cl)c1)c1ccc(F)c(S(=O)(=O)N2CCN(c3ccccc3F)CC2)c1	.	.	.	.	.	.
CC(C)CN(C(=O)COC(=O)c1ccc([N+](=O)[O-])s1)c1c(N)n(Cc2ccccc2)c(=O)[nH]c1=O	.	40µM	.	?	.	?
COC(=O)/C=C1\SC(=Nc2ccc(OC)cc2)NC1=O	.	.	.	.	.	.
CC1=CC(=C(c2ccc(N)cc2)c2ccc(N)cc2)C=CC1=N	/	16µM	/	.	.	/
CS(=O)(=O)c1ccc(-c2cccc3c2OC(CNC(=O)c2cc(C4CC4)[nH]n2)C3)cc1 (stereo not given)	/	.	/	/	.	/
Cc1ccc(-n2ncc(C(=O)NCc3cccs3)c2C2CCN(C(=O)OC(C)(C)C)CC2)cc1C	20µM	.	.	.	.	.
COc1ccc2ccccc2c1CN1CCC2(CCC(CNC(=O)c3ccccc3)O2)CC1 (stereo not given)	/	.	/	/	.	/
Cc1noc(C)c1CSc1nc2ccccc2c(=O)n1-c1ccccc1	.	.	.[9.22 µM]	3.5µM	.	.
CC(O)(COc1ccccc1)c1ccc2c(c1)CN(Cc1ccccn1)CCO2 (stereo not given)	/	.	/	/	.	/
CO[C@H]1[C@H](NC(=O)c2ccco2)c2ccccc2C12CCN(Cc1cc(Cl)ccc1O)CC2	/	.	/	/	.	/
COc1ccccc1C1CN(CCNC(=O)[C@@H]2CSC(=O)N2)Cc2ccccc2O1 (stereo not given in full)	/	.	/	/	.	/
COc1cc(/C=C2/SC(=Nc3ccc(O)cc3)NC2=O)ccc1O	.	.	.	?	.	25µM
CCN(CC)c1ccc(C=NNc2ccc([N+](=O)[O-])cn2)cc1	.	.	.	?	.	3.5µM
COc1ccc(OC)c(-c2cc(Cl)c3c(c2)CC(CNC(=O)c2cnn4cccnc24)O3)c1 (stereo not given)	/	.	/	/	.	/
CC(=O)Nc1cccc(-c2nnc(SCC(=O)c3cc([N+](=O)[O-])ccc3Cl)o2)c1	13µM	.	.	.	.	.
C#CCOCCOCCOCCNc1nc(N2CCN(C(=O)CCCCCCCCCCNC(=O)[C@H]([C@@H](C)CC)n3cc(CCCCCN)nn3)CC2)nc(N2CCN(C(=O)CCCCCCCCCCNC(=O)[C@@H]([C@H](C)O)n3cc(C)nn3)CC2)n1	12.6µM	.	.	.	.	.
CC(C)(C)OC(=O)C[C@H]1C/C=C\C[C@@H](CC(=O)N(CCO)Cc2ccccc2)C(=O)N[C@H](Cc2c[nH]c3ccccc23)COC1=O	20µM	.	.	.	.	.
COc1cc(-c2nc(C)cnc2C)cc2c1OCCN(C(=O)Cn1nc(-c3ccccc3)c3ccccc3c1=O)C2	/	.	/	/	.	/
O=C(O)c1cc([N+](=O)[O-])ccc1NCCCc1ccccc1	.	.	.	.	28.2µM!	.
SMILES	FUS yeast rescue	PINK1 expr mod	Abeta rescue	Vif-APOBEC3G blk	Glioma ERSR ind	Vif-A3F inh
O=C(N/N=C/c1ccc(F)cc1)c1c(O)c2ccccc2[nH]c1=O	/	4.5µM	.	.	.	.
c1ccc(-c2cc3c(ccc4nonc43)nn2)cc1	.	.	.	.	.	.
COCc1ccc(CN2Cc3cc(Cl)ccc3OC(C)C2)o1 (stereo not given)	/	.	/	/	.	/
COC(=O)[C@]1(Cc2ccccc2)N[C@H](c2ccc(-c3cccc(Cl)c3)cc2)[C@@H]2C(=O)N(C)C(=O)[C@@H]21	14µM	.	.	.	.	.
CCCCN(C(=O)CSc1nc2ccccc2s1)c1c(N)n(CCCC)c(=O)[nH]c1=O	?	.	.	.	.	.
O=c1[nH]c(/C=C/c2cccc3ccccc23)nc2ccccc12	.	.	.	?	.	13µM
CCOC(=O)c1ccc(OCC2c3cc(OC)c(OC)cc3CCN2C(=O)Cc2ccc(F)cc2)cc1 (stereo not given)	13µM	.	.	.	.	.
O=C(CN1C(=O)CSc2ncccc21)Nc1cccc(Cl)c1	.	.	.	?	.	10µM
COc1ccc(Cc2c(-c3ccc(C)cc3)nc3ccc(Cl)cn23)c(C)c1	.	32µM	.	.	.	/
CN1C(=O)c2ccc(N3CCCC3)cc2C1=O	.	.	.	.	.	.
CC(=O)Nc1c2c3c(cccc3n(C)c1=O)C(=O)c1ccccc1-2	.	.	.	.	.	.

Bioassay records as filed in PubChem.
